This is an account of results in the supplement of paper PMC12532568.

Counter-ions that a name gives are not always drawn.

In this assay the test system is Danio rerio larvae Tg(actc1b:ZsGreen-LC3), 3 dpf. The assay is described as follows: LC3 puncta relative area vs vehicle, without NH4Cl (log2 fold change); higher = more autophagosomes. To be noted: 10 µM; treatment time 16 h; NH4Cl: none. As for the experimental part: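 Transgenic Tg(actc1b:ZsGreen-map1lc3) zebrafish larvae (2 dpf) were treated for 16 h with Tocris library compounds at 10 µM (n = 12 larvae per compound). Skeletal-muscle LC3 puncta area relative to body area was measured by high-content confocal imaging before and after 4 h of 100 mM NH4Cl (autophagic flux), normalised to vehicle (DMSO), and reported as log2 fold change.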
Consider `Oc1ccc2c3c1O[C@H]1c4[nH]c5ccccc5c4C[C@@]4(O)[C@@H](C2)N(CC2CC2)CC[C@]314` [Naltrindole hydrochloride], for which the “LC3 puncta (log2)” value stood at 0.245. As for `O=C1CCCN1CC#CCN1CCCC1` [Oxotremorine sesquifumarate], the “LC3 puncta (log2)” value is -0.285.

On to `O=C(CCCN1CCC2(CC1)C(=O)N(Cc1cccc(F)c1)CN2c1ccccc1)c1ccc(F)cc1` [3'-Fluorobenzylspiperone maleate], for which the “LC3 puncta (log2)” value was determined as 0.503. Consider `CN(C(=O)Cc1ccc(Cl)c(Cl)c1)[C@H](CN1CCCC1)c1ccccc1` [ICI 199,441 hydrochloride], for which the “LC3 puncta (log2)” value was found to be 0.0954. As for `CN1[C@@H]2CC[C@H]1C[C@@H](OC(=O)c1cc(Cl)cc(Cl)c1)C2`, the “LC3 puncta (log2)” value turned out to be 0.263. On to `O=C1NCN(c2ccccc2)C12CCN(CC1COc3ccccc3O1)CC2` (configuration not stated) [Spiroxatrine], for which the “LC3 puncta (log2)” value is 0.423. For the molecule `CC(C)C[C@H]1C(=O)N2CCC[C@H]2[C@]2(O)O[C@](NC(=O)[C@@H]3C=C4c5cccc6[nH]c(Br)c(c56)C[C@H]4N(C)C3)(C(C)C)C(=O)N12` [Bromocriptine mesylate], the “LC3 puncta (log2)” value was found to be 0.17. As for `Fc1ccc(C(OCCN2CCN(CCCc3ccccc3)CC2)c2ccc(F)cc2)cc1`, the “LC3 puncta (log2)” value turned out to be 0.491. In the case of `CC[N+](CC)(CCCNC1=CC(=O)C(NCCC[N+](CC)(CC)Cc2ccccc2)=CC1=O)Cc1ccccc1` [Benzoquinonium dibromide], the “LC3 puncta (log2)” value was -0.144. Next, `CC(=O)NCCc1c[nH]c2ccccc12` [N-Acetyltryptamine]: -0.161.

Take `CN1C[C@H](CNC(=O)OCc2ccccc2)C[C@@H]2c3cccc4c3c(cn4C)C[C@H]21` [Metergoline]: the “LC3 puncta (log2)” value amounted to 0.0502. On to `N=C(N)NN` [Aminoguanidine hydrochloride], for which the “LC3 puncta (log2)” value came to 0.471.

As to `c1ccc2c(c1)[I+]c1ccccc1-2` [Diphenyleneiodonium chloride], the “LC3 puncta (log2)” value worked out at 0.217. In the case of `NCCc1c[nH]c2ccc(C(N)=O)cc12` [5-Carboxamidotryptamine maleate], the “LC3 puncta (log2)” value is 0.0843. As to `Cc1ccc(C[N+](C)(C)C)o1` [5-Methylfurmethiodide], the “LC3 puncta (log2)” value is -0.0134. Next, `CC(=O)N1CC[N+](C)(C)CC1` [4-Acetyl-1,1-dimethylpiperazinium iodide]: -0.21; `N[C@@H](Cn1oc(=O)[nH]c1=O)C(=O)O` [L-Quisqualic acid]: 0.387; `c1ccc2sc(C3(N4CCCCC4)CCCCC3)cc2c1` [BTCP maleate]: 0.288. On to `CC(C)[C@@]1(NC(=O)[C@@H]2C[C@@H]3c4cccc5[nH]cc(c45)C[C@H]3N(C)C2)O[C@@]2(O)[C@@H]3CCCN3C(=O)[C@H](Cc3ccccc3)N2C1=O` [Dihydroergocristine mesylate], for which the “LC3 puncta (log2)” value was -0.412. In the case of `NC(C(=O)O)c1nn[nH]n1` (racemic) [(RS)-(Tetrazol-5-yl)glycine], the “LC3 puncta (log2)” value was 0.24.

`CC(CN)CC(=O)O` (configuration not stated) [3-Methyl-GABA]: the “LC3 puncta (log2)” value was determined as 0.26.

As for `CN1C(=O)CCS(=O)(=O)C1c1ccc(Cl)cc1` (configuration not stated) [Chlormezanone], the “LC3 puncta (log2)” value was -0.0101. Turning to `c1ccc(CCCCN2CCC(c3ccccc3)CC2)cc1` [4-PPBP maleate], the “LC3 puncta (log2)” value was determined as 0.0152. For `C[C@H](N)Cc1cnc[nH]1`, the “LC3 puncta (log2)” value is 0.17. For `CCCN[C@@H]1CCc2c(OC)cccc2[C@@H]1C` [(+)-AJ 76 hydrochloride], the “LC3 puncta (log2)” value came out at 0.121.

Turning to `C(=C\c1ccccc1)/CN1CCN(CCOC(c2ccccc2)c2ccccc2)CC1`, the “LC3 puncta (log2)” value is 0.421.

Regarding `Oc1ccc2c3c1O[C@H]1c4c(c5ccccc5n4Cc4ccccc4)C[C@@]4(O)C(C2)N(CC2CC2)CC[C@]314` [N-Benzylnaltrindole hydrochloride], the “LC3 puncta (log2)” value was 0.458.
